The values that follow come from the supplement of paper PMC8007513.

Where a name gives a salt, the structure may show the parent alone. ± gives the standard error. Hit rate of the full screen: of about 1,300 compounds, about 75 (6%) showed an effect of 50% or more. This is one part of a sample in which strong results are shown more often than they occur.

For this experiment, the system named is Trichoderma virens ATCC 9645. Kind of experiment: growth yield (OD600) relative to untreated control; higher = less growth inhibition. Conditions: compound concentration: 100 uM. In outline: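 Trichoderma virens ATCC 9645 spores from 7-day potato dextrose agar plates were suspended in potato dextrose broth at 15,000 spores ml^−1. Aliquots of 100 μl with library compounds at 100 μM final, with or without a co-applied biocide at 200 ng ml^−1, were grown in 96-well plates at 30 °C. OD600 was read at 40 h and 72 h on a BioTek EL800. Growth is expressed relative to the control without either agent, as means of duplicate screens.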

`CC[C@H](C)C(=O)O[C@H]1C[C@@H](C)C=C2C=C[C@H](C)[C@H](CC[C@@H]3C[C@@H](O)CC(=O)O3)[C@H]21` [Lovastatin]: the growth yield (40 h) was 94.8 ± 5.2% and the growth yield (72 h) was 94.5 ± 3.2%.
Regarding `CN(C)[C@@H]1C(O)=C(C(=O)NCNCCCC[C@H](N)C(=O)O)C(=O)[C@@]2(O)C(O)=C3C(=O)c4c(O)cccc4[C@@](C)(O)[C@H]3C[C@@H]12` [Lymecycline], the growth yield runs as follows: (40 h) 82.1 ± 2.7%; (72 h) 73.83 ± 0.63%.
The matching figures for `O=C1c2c(O)ccc(O)c2C(=O)c2c(NCCNCCO)ccc(NCCNCCO)c21` [Mitoxantrone dihydrochloride]: 2.86 ± 2.9% and 0.21 ± 0.21%.
In turn, `C=CCN1CCCC1CNC(=O)c1cc2nn[nH]c2cc1OC` (stereo not drawn) [Alizapride hydrochloride] showed a growth yield (40 h) of 108 ± 4.3% and a growth yield (72 h) of 109 ± 2.7%.
In the same order, the values of `CCN(CC)CCOc1ccc(C(=C(Cl)c2ccccc2)c2ccccc2)cc1` [Clomiphene citrate (Z,E)] are 1.75 ± 1.1% and 2.2 ± 0.1%.
Compound `OC(CNCC(O)C1CCc2cc(F)ccc2O1)C1CCc2cc(F)ccc2O1` (centres undefined) [Nebivolol hydrochloride] yielded a growth yield (40 h) of 95 ± 16% and a growth yield (72 h) of 114 ± 14%.
The matching figures for `CC(Oc1c(Cl)cccc1Cl)C1=NCCN1` (centres undefined) [Lofexidine]: 104 ± 1.3% and 105 ± 1.1%.
The matching figures for `COC(=O)[C@H](c1ccccc1Cl)N1CCc2sccc2C1` [Clopidogrel]: 76.9 ± 1.6% and 82 ± 1.1%.
On to `Nc1ncn(C2OC(CO)C(O)C2O)c(=O)n1` (centres undefined) [Azacytidine-5], for which the growth yield (40 h) is 89.4 ± 5.9% and the growth yield (72 h) worked out at 88.4 ± 4.3%.
The compound `NCc1ccc(S(N)(=O)=O)cc1` [Mafenide hydrochloride] displayed a growth yield (40 h) of 107 ± 2.5% and a growth yield (72 h) of 111 ± 4.2%.
The matching figures for `CCCCCNC(=N)N/N=C/c1c[nH]c2ccc(OC)cc12` [Tegaserod maleate]: 5.24 ± 0.16% and 3.88 ± 0.52%.
Turning to `N=C(N)NCCN1CCCCCCC1` [Guanethidine sulfate], the growth yield came to 99.6 ± 1.1% (40 h) and 100.79 ± 0.1% (72 h).
In the same order, the values of `Oc1c(I)cc(Cl)c2cccnc12` [Clioquinol] are 18.3 ± 7.8% and 12.9 ± 5.3%.
In the same order, the values of `COc1ccc(C(=O)NCc2ccc(OCCN(C)C)cc2)cc1OC` [Itopride] are 105 ± 5.7% and 105 ± 3.7%.
In the case of `C=C(NC(=O)C(=C)NC(=O)c1csc(C2=N[C@@H]3c4csc(n4)[C@H]4NC(=O)c5csc(n5)[C@H]([C@](C)(O)[C@@H](C)O)NC(=O)[C@H]5CSC(=N5)/C(=C/C)NC(=O)[C@H]([C@@H](C)O)NC(=O)c5csc(n5)[C@]3(CC2)NC(=O)[C@H](C)NC(=O)C(=C)NC(=O)[C@H](C)NC(=O)[C@H]([C@@H](C)CC)N[C@@H]2C=Cc3c([C@H](C)O)cc(nc3[C@H]2O)C(=O)O[C@@H]4C)n1)C(N)=O` [Thiostrepton], the growth yield (40 h) was 96.6 ± 2.9% and the growth yield (72 h) was found to be 99 ± 2.1%.
For `C#C[C@]1(O)CC[C@H]2[C@@H]3[C@H](C)CC4=C(CCC(=O)C4)[C@H]3CC[C@@]21C` [Tibolone], the growth yield (40 h) was 88.31 ± 0.64% and the growth yield (72 h) was 90.72 ± 0.1%.
Regarding `OCC(O)CN1CCN(c2ccccc2)CC1` (racemic) [Dropropizine (R,S)], the growth yield came out at 101 ± 1.6% (40 h) and 101.7 ± 0.63% (72 h).
On to `N[C@@H](Cc1cc(I)c(Oc2ccc(O)c(I)c2)c(I)c1)C(=O)O` [Liothyronine], for which the growth yield stood at 91.3 ± 3.3% (40 h) and 97.3 ± 1.1% (72 h).
For `CC(C)NCC(O)c1ccc2ccccc2c1` (stereo not drawn) [Pronethalol hydrochloride], the growth yield by setting is: (40 h) 98.6 ± 2.1%; (72 h) 99.3 ± 2%.
